In all, about 5,500 compounds went through this assay and about 2,000 (36%) were called active. Another 18% or so got no clear call; they are omitted. No stated cut-off is given here; in the data, active means normalized growth mostly below about 0.91 (no sharp cut-off); inconclusive means no clear call, values can overlap the other calls; inactive means mostly above about 0.92. This is one part of the list.
Assay: chemical genetic growth profiling, strain panel (AID 1159580);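 further: tested at 20 µM; growth read once vehicle control cultures reached saturation at 30 °C; 1 = growth at the plate median or of vehicle wells; lower values mean less growth of the strain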
Settings: S. cerevisiae deletion strains, growth OD

Measured: normalized growth

O=c1cccc2ccc(O)c(O)c2c1O
inactive: locus YAL030W, strain snc1, hits give low values 0.948 | locus YBR021W, strain FUR4, hits give low values 1.02 | locus YBR171W, strain sec66, hits give low values 0.928 | locus YCL011C, strain gbp2, hits give low values 0.913 | locus YCL016C, strain dcc1, hits give low values 0.938 | locus YCL061C, strain MRC1, hits give low values 0.949 | locus YCL069W, strain vba3, hits give low values 0.945 | locus YCR088W, strain abp1, hits give low values 0.961 | locus YDL005C, strain med2, hits give low values 1 | locus YDL040C, strain nat1, hits give low values 1 | locus YDL185W, strain tfp1, hits give low values 0.955 | locus YDR001C, strain nth1, hits give low values 0.975 | locus YDR195W, strain ref2 1.06 | locus YEL037C, strain rad23, hits give low values 0.938 | locus YEL061C, strain CIN8 (second series), hits give low values 0.922 | locus YER016W, strain bim1, hits give low values 0.96 | locus YER110C, hits give low values 1.01 | locus YGL078C, strain dbp3, hits give low values 1.03 | locus YGL167C, strain pmr1, hits give low values 0.955 | locus YGL227W, strain vid30, hits give low values 1.01 | locus YGL240W, strain doc1, hits give low values 0.995 | locus YHR013C, strain ard1, hits give low values 0.962 | locus YIL125W, strain kgd1, hits give low values 1.01 | locus YJL092W, strain hpr5, hits give low values 0.963 | locus YJL115W, strain asf1, hits give low values 0.954 | locus YJL154C, strain vps35, hits give low values 0.961 | locus YJL168C, strain set2, hits give low values 0.937 | locus YKL085W, strain MDH1 (second series), hits give low values 1.04 | locus YKL085W, strain MDH1, hits give low values 1.04 | locus YKR026C, strain gcn3, hits give low values 0.965 | locus YKR091W, strain srl3, hits give low values 0.99 | locus YLL001W, strain dnm1, hits give low values 0.917 | locus YLL041C, strain sdh2, hits give low values 0.944 | locus YLR102C, strain apc9, hits give low values 0.966 | locus YLR357W, strain rsc2, hits give low values 0.857 | locus YLR384C, strain iki3, hits give low values 0.944 | locus YMR078C, strain ctf18, hits give low values 0.965 | locus YMR125W, strain sto1, hits give low values 1 | locus YMR129W, hits give low values 0.976 | locus YNL248C, strain rpa49, hits give low values 0.912 | locus YNL250W, strain rad50, hits give low values 1.06 | locus YNL271C, strain bni1, hits give low values 0.97 | locus YNL298W, strain CLA4, hits give low values 0.982 | locus YNL322C, strain KRE1 (second series), hits give low values 0.959 | locus YNR049C, strain mso1, hits give low values 0.98 | locus YOL012C, strain htz1 0.205 | locus YOR001W, strain rrp6, hits give low values 0.892 | locus YOR080W, strain dia2, hits give low values 0.973 | locus YOR265W, strain rbl2, hits give low values 0.939 | locus YPL240C, strain hsp82, hits give low values 0.972 | locus YPR119W, strain clb2, hits give low values 0.984 | locus YPR141C, strain kar3, hits give low values 1.04
active: locus YAL021C, strain ccr4, hits give low values 0.443 | locus YAL026C, strain drs2, hits give low values 0.791 | locus YBL061C, strain skt5, hits give low values 0.901 | locus YBR009C, strain hhf1, hits give low values 0.822 | locus YBR023C, strain chs3, hits give low values 0.887 | locus YBR229C, strain ROT2, hits give low values 0.385 | locus YBR231C, strain swc5, hits give low values 0.853 | locus YCL029C, strain bik1, hits give low values 0.598 | locus YDL035C, strain GPR1, hits give low values 0.117 | locus YDL074C, strain BRE1, hits give low values 0.241 | locus YDL101C, strain DUN1, hits give low values 0.145 | locus YDL134C, strain PPH21, hits give low values 0.112 | locus YDL192W, strain arf1, hits give low values 0.579 | locus YDR069C, strain doa4, hits give low values 0.625 | locus YDR101C, strain arx1, hits give low values 0.734 | locus YDR137W, strain rgp1, hits give low values 0.161 | locus YDR159W, strain sac3, hits give low values 0.261 | locus YDR162C, strain NBP2, hits give low values 0.0859 | locus YDR297W, strain sur2, hits give low values 0.92 | locus YDR318W, strain mcm21, hits give low values 0.709 | locus YDR334W, strain swr1, hits give low values 0.885 | locus YDR335W, strain msn5, hits give low values 0.748 | locus YDR388W, hits give low values 0.718 | locus YDR392W, strain spt3, hits give low values 0.715 | locus YDR502C, strain sam2, hits give low values 0.372 | locus YEL003W, strain gim4, hits give low values 0.823 | locus YEL061C, strain CIN8, hits give low values 0.301 | locus YER015W, strain faa2, hits give low values 0.816 | locus YER111C, strain swi4, hits give low values 0.403 | locus YER155C, strain BEM2 (second series), hits give low values 0.73 | locus YER155C, strain BEM2, hits give low values 0.652 | locus YER167W, strain BCK2, hits give low values 0.45 | locus YFR010W, strain ubp6, hits give low values 0.795 | locus YGL086W, strain mad1, hits give low values 0.365 | locus YGL173C, strain kem1, hits give low values 0.791 | locus YGL248W, strain PDE1, hits give low values 0.185 | locus YGL253W, strain hxk2, hits give low values 0.875 | locus YGR135W, strain pre9, hits give low values 0.523 | locus YGR252W, strain gcn5, hits give low values 0.501 | locus YHR027C, strain rpn1, hits give low values 0.841 | locus YHR079C, strain IRE1 (second series), hits give low values 0.702 | locus YHR094C, strain hxt1, hits give low values 0.914 | locus YHR129C, strain ARP1, hits give low values 0.294 | locus YHR142W, strain chs7, hits give low values 0.762 | locus YHR200W, strain rpn10, hits give low values 0.626 | locus YIL066C, strain RNR3, hits give low values 0.104 | locus YIL073C, strain SPO22, hits give low values 0.134 | locus YIR030C, strain dcg1, hits give low values 0.836 | locus YJL095W, strain BCK1 (second series), hits give low values 0.871 | locus YJL095W, strain BCK1, hits give low values 0.0994 | locus YJL129C, strain trk1, hits give low values 0.562 | locus YJL134W, strain LCB3, hits give low values 0.477 | locus YJL164C, strain tpk1, hits give low values 0.844 | locus YJL166W, strain qcr8, hits give low values 0.872 | locus YJL187C, strain SWE1 (second series), hits give low values 0.106 | locus YJL187C, strain SWE1, hits give low values 0.893 | locus YJR075W, strain HOC1, hits give low values 0.358 | locus YKL068W, hits give low values 1.08 [resistant] | locus YKL160W, strain elf1, hits give low values 0.901 | locus YKR001C, strain vps1, hits give low values 0.453 | locus YLL026W, hits give low values 0.913 | locus YLR027C, strain aat2, hits give low values 0.897 | locus YLR039C, strain RIC1, hits give low values 0.179 | locus YLR058C, strain SHM2, hits give low values 0.126 | locus YLR221C, strain rsa3, hits give low values 0.854 | locus YLR258W, strain gsy2, hits give low values 0.903 | locus YLR262C, strain YPT6 (second series), hits give low values 0.397 | locus YLR268W, strain sec22, hits give low values 0.285 | locus YLR320W, strain mms22, hits give low values 0.689 | locus YLR330W, strain CHS5, hits give low values 0.615 | locus YLR342W, strain FKS1 (second series), hits give low values 0.183 | locus YLR342W, strain FKS1, hits give low values 0.893 | locus YLR370C, strain arc18, hits give low values 0.903 | locus YLR371W, strain rom2, hits give low values 0.651 | locus YLR418C, strain cdc73, hits give low values 0.26 | locus YML016C, strain PPZ1, hits give low values 0.0765 | locus YML032C, strain rad52, hits give low values 0.785 | locus YML120C, strain ndi1, hits give low values 0.208 | locus YML124C, strain tub3, hits give low values 0.742 | locus YMR058W, strain fet3, hits give low values 0.344 | locus YMR205C, strain PFK2, hits give low values 0.722 | locus YMR223W, strain ubp8, hits give low values 0.69 | locus YMR231W, strain pep5, hits give low values 0.463 | locus YMR263W, strain SAP30, hits give low values 0.481 | locus YMR307W, strain GAS1, hits give low values 0.34 | locus YNL067W, strain RPL9B, hits give low values 0.271 | locus YNL071W, strain lat1, hits give low values 0.87 | locus YNL209W, strain ssb2, hits give low values 0.722 | locus YNL233W, strain BNI4, hits give low values 0.419 | locus YNL307C, strain MCK1, hits give low values 0.799 | locus YNL322C, strain KRE1, hits give low values 0.105 | locus YNR052C, strain pop2, hits give low values 0.328 | locus YOL147C, strain pex11, hits give low values 0.65 | locus YOR061W, strain CKA2, hits give low values 0.255 | locus YOR069W, strain VPS5, hits give low values 0.176 | locus YOR070C, strain gyp1, hits give low values 0.902 | locus YOR083W, strain WHI5, hits give low values 0.86 | locus YOR106W, strain vam3, hits give low values 0.592 | locus YOR136W, strain idh2, hits give low values 0.712 | locus YOR144C, strain elg1, hits give low values 0.788 | locus YOR184W, strain ser1, hits give low values 0.332 | locus YOR270C, strain vph1, hits give low values 0.369 | locus YOR290C, strain snf2, hits give low values 0.376 | locus YOR316C, strain cot1, hits give low values 0.881 | locus YPL051W, strain arl3, hits give low values 0.672 | locus YPL078C, strain atp4, hits give low values 0.466 | locus YPL106C, strain sse1, hits give low values 0.815 | locus YPR163C, strain tif3, hits give low values 0.764 | locus YPR167C, strain met16, hits give low values 0.81 | strain wtn01, hits give low values 0.337
